EPAC2 ag = qHTS for Agonist of cAMP-regulated guanine nucleotide exchange factor 4 (EPAC2): primary screen | Potency, µM (series often up to 154 µM), hits mostly activators | AID 720711, 2013 | EPAC2 activation, biochemical qHTS; response scale: 100% = 6.5 mM cAMP response | hit rate 0.079% among 360,000; also: nearly all actives have a fitted effect of over 50% in size
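qHTS, titration series. 100 nM EPAC2 / 250 nM Rap1B-BODIPY-GDP / 50 uM GDP; RT; ex 480/em 540 nm, 5-min reads to 30 min. Norm. to 6.5 mM cAMP = activation.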
EPAC1 antagonist = qHTS for Antagonist of cAMP-regulated guanine nucleotide exchange factor 3 (EPAC1): primary screen. Rap guanine nucleotide exchange factor 3 (Homo sapiens), O95398. EPAC1 GEF assay, Rap1b-BODIPY-GDP exchange fluorescence. Potency, µM (highest dose often 115 µM), hits mostly inhibitors. hit rate 0.14% among 360,000. AID 720709, 2013; also: nearly all actives have a fitted effect of over 50% in size
Target sequence (O95398 whole entry, looked up): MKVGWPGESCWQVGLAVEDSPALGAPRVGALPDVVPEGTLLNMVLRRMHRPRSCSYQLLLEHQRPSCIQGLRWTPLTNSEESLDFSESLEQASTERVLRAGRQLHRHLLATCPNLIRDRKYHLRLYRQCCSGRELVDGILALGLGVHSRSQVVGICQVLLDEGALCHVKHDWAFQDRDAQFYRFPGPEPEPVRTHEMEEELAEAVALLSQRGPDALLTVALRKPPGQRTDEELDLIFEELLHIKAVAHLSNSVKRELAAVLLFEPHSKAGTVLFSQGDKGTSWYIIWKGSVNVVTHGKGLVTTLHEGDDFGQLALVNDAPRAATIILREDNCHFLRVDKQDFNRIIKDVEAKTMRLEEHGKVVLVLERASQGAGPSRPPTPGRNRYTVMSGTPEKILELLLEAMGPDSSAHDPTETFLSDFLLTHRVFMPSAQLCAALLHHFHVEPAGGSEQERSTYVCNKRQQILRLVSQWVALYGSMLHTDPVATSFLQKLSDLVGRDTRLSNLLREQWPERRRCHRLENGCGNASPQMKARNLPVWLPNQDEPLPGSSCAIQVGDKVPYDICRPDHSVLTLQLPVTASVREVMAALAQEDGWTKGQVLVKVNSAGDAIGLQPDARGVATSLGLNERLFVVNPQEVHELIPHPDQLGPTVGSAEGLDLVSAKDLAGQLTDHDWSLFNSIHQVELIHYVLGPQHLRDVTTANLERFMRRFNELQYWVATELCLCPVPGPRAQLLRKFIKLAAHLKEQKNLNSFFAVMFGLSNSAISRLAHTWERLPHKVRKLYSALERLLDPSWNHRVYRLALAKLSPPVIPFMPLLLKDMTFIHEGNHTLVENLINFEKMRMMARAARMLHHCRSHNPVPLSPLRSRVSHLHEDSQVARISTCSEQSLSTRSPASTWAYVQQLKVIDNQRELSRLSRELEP
EPAC1 agonist = qHTS for Agonist of cAMP-regulated guanine nucleotide exchange factor 3 (EPAC1): primary screen; EPAC1 agonist qHTS, biochemical assay; response scale: 100% = response to 6.5 mM cAMP; Potency, µM (highest dose often 154 µM), usual class: activators; hit rate 0.073% among 360,000; also: nearly all actives have a fitted effect of over 60% in size
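Nucleotide exchange assay: 100 nM EPAC1 with 250 nM Rap1B loaded with BODIPY-GDP and 50 uM GDP, room temperature. Fluorescence (480/540 nm) read every 5 min for 30 min; signal change normalized to 6.5 mM cAMP as full agonist.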
TRPML1 inh = qHTS for Inhibitors of the Human Mucolipin Transient Receptor Potential 1 (TRPML1); Mucolipin-1 (Homo sapiens), Q9GZU1; TRPML1-inducible cells, Ca2+ dye fluorescence, FDSS; active compounds read low; inhibition of EC80 agonist-evoked calcium signal; activity change, negative = inhibition, % (concentration not given with the values); hit rate 0.02% among 390,000; AID 624415, 2012; in the data active = activity change below about -50%; inconclusive = between about -30% and that limit;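 also: stimulus is agonist 54-4 at its EC80 concentration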
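Tet-induced TRPML1-DL cells loaded with Ca8 no-wash calcium dye were read kinetically on FDSS. Compound addition was followed by EC80 agonist 54-4 (4 uM final); inhibition was read over 110 s.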
EPAC2 antag = qHTS for Antagonist of cAMP-regulated guanine nucleotide exchange factor 2 (EPAC2): primary screen; Rap guanine nucleotide exchange factor 4 (Homo sapiens), Q8WZA2; EPAC2 GEF exchange of Rap1B-BODIPY-GDP, fluorescence; Potency, µM (highest dose often 114 µM), actives largely listed as inhibitors; hit rate 0.18% among 360,000; AID 720708, 2013; also: nearly all actives have a fitted effect of over 45% in size
TRPML1 agonist = qHTS for Agonists of the Human Mucolipin Transient Receptor Potential 1 (TRPML1). TRPML1-expressing cells, Ca2+ dye fluorescence, FDSS. Mucolipin-1 (Homo sapiens), Q9GZU1. activation, % (test concentration not listed). hit rate 0.12% among 410,000; in the data active = activation above about 50%; inconclusive = mostly about 30% to 49%
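Calcium fluorescence on an FDSS kinetic reader gave the read-out. Tet-induced TRPML1-DL cells were plated overnight, dye-loaded (Ca8 with quencher, 45-90 min, room temperature, dark), then read 110 s after compound addition, and again 110 s after 4uM final 54-4 (EC80).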
Of the large screens only hits and unclear results are named; the others gave an inactive call. An excerpt weighted towards active compounds, which were near 0.4% of everything screened. Unless noted, calls follow the shape of the dose curve; as a rule, active = well fitted curve in the direction sought with a large enough effect; inconclusive = small, poorly fitted or top-dose-only effect, or another doubt; inactive = no such curve, though single readings can be large; an effect the other way counts as inactive or inconclusive.

O=C(COC(=O)C1CCN(c2ccc(C(F)(F)F)cn2)CC1)Nc1ccc(Cl)cc1	none
Cc1cc(=O)[nH]c2ccc(O)cc12	none (no result: EPAC2 ag, EPAC1 antagonist, EPAC1 agonist, TRPML1 inh, EPAC2 antag)
CCN(CC)S(=O)(=O)c1ccc(N2CCCCC2)c(NC(=O)/C(C#N)=C/c2ccc(OC)cc2)c1	none
O=S(=O)(O)c1ccc(NN=Cc2ccccc2O)cc1	EPAC2 antag 22µM
c1ccc2nccnc2c1	none (no result: EPAC2 ag, EPAC1 antagonist, EPAC1 agonist, TRPML1 inh, EPAC2 antag)
Cc1cc(C)c2nc(N3C(=O)C(O)=C(C(=O)c4ccco4)C3c3ccco3)sc2c1 (configuration not stated)	EPAC1 antagonist 50µM
Cc1nn(CC(=O)NCc2cccc(Br)c2)c(=O)c2c1sc1ccccc12	none (no result: EPAC2 ag, EPAC1 antagonist, EPAC1 agonist, EPAC2 antag)
Cc1ccc(S(=O)(=O)c2nc(-c3ccco3)oc2SC(C)C)cc1	EPAC2 antag 56µM
CCCCCc1c2c(cc(O)c1C(=O)O)OC(=O)c1cc(C(=O)CCCC)c(OC)cc1O2	EPAC1 antagonist 50µM, EPAC2 antag inconclusive (no result: TRPML1 inh, TRPML1 agonist)
COc1cc(NC(=O)c2cc3ccccc3o2)c(OC)cc1Br	EPAC2 ag 10µM
CN1C(=O)/C(=C\c2ccc(N(C)C)cc2)OC1=S	EPAC1 agonist 89µM, TRPML1 agonist 82
Cc1ccc(NS(=O)(=O)c2cccc3cccnc23)c(Cl)c1	EPAC2 antag 28µM
O=C(Nc1cccc(Cl)c1)N(Cc1nc2ccccc2c(=O)[nH]1)C1CCCC1	none
CC(C)c1ccc(S(=O)(=O)/N=C2/C=C(Sc3ncn[nH]3)C(=O)c3ccccc32)cc1	EPAC1 antagonist 56µM, EPAC2 antag 89µM
COc1ccccc1C(=O)NC(=S)NNC(=O)c1sc2ccccc2c1Cl	TRPML1 agonist 51
CCSc1nc2ccccc2c(=O)n1C1CCOC(C)(C)C1 (configuration not stated)	EPAC2 antag 40µM
CCOc1cccc(CNc2ccc(O)cc2)c1OCc1ccc(Cl)cc1Cl	EPAC1 antagonist 50µM, EPAC2 antag inconclusive
COc1ccccc1/C=C(/C(=O)OCC(=O)Nc1ccc(N(C)C)cc1)c1ccccc1	EPAC2 antag 50µM
OC(C[n+]1c(Cl)ccc2ccccc21)c1ccccc1 (configuration not stated)	none (no result: EPAC2 ag, EPAC1 antagonist, EPAC1 agonist, TRPML1 inh, EPAC2 antag)
CC1(C2CCC3C4CCC5CC6(CCC5(C)C4C(=O)CC32C)OCCO6)OCCO1 (configuration not stated)	EPAC1 antagonist inconclusive, EPAC2 antag 56µM
COc1cccc(/C(O)=C/c2nc3ccc(C(=O)NCCc4ccc(Cl)cc4)cc3[nH]c2=O)c1	EPAC2 ag 112µM, EPAC1 agonist inconclusive
Cc1cc(C)c2nc(C)cc(Nc3ccc(C(=O)NCCO)cc3)c2c1	EPAC2 antag 20µM
COc1ccc(/C(N)=N/OC(=O)c2ccc([N+](=O)[O-])c(C)c2)cc1OC	none
CNc1ccc(C=O)cc1I	none (no result: EPAC2 ag, EPAC1 antagonist, EPAC1 agonist, TRPML1 inh, EPAC2 antag)
O=C(C[N+]12CCCc3cccc(c31)CCC2)c1ccc2ccc3cccc4ccc1c2c34	none (no result: EPAC2 ag, EPAC1 antagonist, EPAC1 agonist, TRPML1 inh, EPAC2 antag)
CCOc1ccc(/C=C/C(=O)c2c(O)c3ccccc3oc2=O)cc1	EPAC1 agonist 100µM
Brc1ccc[n+](CCC2CCCCC2)c1	none (no result: EPAC2 ag, EPAC1 antagonist, EPAC1 agonist, TRPML1 inh, EPAC2 antag)
O=c1[nH]c(=O)n([C@H]2C[C@@H](O)[C@@H](CO)O2)cc1F	none (no result: EPAC2 ag, EPAC1 antagonist, EPAC1 agonist, TRPML1 inh, EPAC2 antag)
COCCCNC(=O)c1ccc2c3c(onc13)-c1ccccc1C2=O	EPAC2 ag 100µM, EPAC1 antagonist inconclusive, EPAC1 agonist 79µM
C=CCN1C(=O)/C(=C/c2ccc(OC(C)=O)c(OCC)c2[N+](=O)[O-])SC1=S	EPAC1 antagonist 71µM
CCN(CC)c1ccc(/C=C/c2nccc3ccccc23)cc1	TRPML1 agonist 64 (no result: EPAC2 ag, EPAC1 antagonist, EPAC1 agonist, TRPML1 inh, EPAC2 antag)
CC(C)(C)NC(=O)NC(=O)CN1CCN(S(=O)(=O)c2ccccc2)CC1	none
CCc1ccc(-c2nc3c(=O)n(C)c(=O)nc-3n(CC)n2)cc1	none (no result: EPAC2 ag, EPAC1 antagonist, EPAC1 agonist, TRPML1 inh, EPAC2 antag)
C[C@@H]1CC=C[C@@H]2[C@H]1C(=O)N(Cc1ccccc1)[C@H]2c1ccccc1Br	EPAC2 antag 25µM
O=C1C(=C(c2ccccc2)c2ccccc2)Nc2ccccc21	EPAC2 ag 6.3µM
COCCn1c2nc(=O)n(-c3ccccc3)c(=O)c-2nc2ccccc21	EPAC2 ag 89µM, EPAC1 agonist 89µM, TRPML1 agonist 59
Nc1[nH]n(-c2ccccc2)c(=O)c1N=Nc1ccccc1[N+](=O)[O-]	none
CN(CC(=O)Nc1ccc(F)cc1)C(=O)COC(=O)C1CCN(c2ccc(C(F)(F)F)cn2)CC1	EPAC1 agonist 100µM
COc1ccccc1Cn1c(=O)oc2ccc(C)cc21	EPAC2 antag 28µM
CC(=O)NC(c1ccccc1)c1cc([N+](=O)[O-])c2cccnc2c1O (configuration not stated)	EPAC1 antagonist inconclusive
CCc1ccc(-n2cccc2/C=C2/C(=N)N3C(=NC2=O)SN=C3S(C)(=O)=O)cc1	EPAC1 antagonist 79µM
COc1ccc(OC)c(C(=O)CCCC(=O)c2cc(OC)ccc2OC)c1	none (no result: TRPML1 inh, TRPML1 agonist)
Cc1ccc(NC(=O)Cn2c(-c3nonc3N)nc3ccccc32)cc1Cl	none (no result: EPAC2 ag, EPAC1 antagonist, EPAC1 agonist, EPAC2 antag)
CC(=O)NC(c1ccc(C)cc1)c1cc(Cl)c2cccnc2c1O (configuration not stated)	EPAC2 antag 40µM
CC(=O)Nc1ccc(S(=O)(=O)Nc2nc3ccccc3nc2Nc2ccc(N)cc2)cc1	EPAC1 antagonist inconclusive
COC(=O)c1ccc(NC(=O)c2nc(S(=O)(=O)Cc3ccccc3F)ncc2Cl)cc1	none (no result: EPAC2 ag, EPAC1 antagonist, EPAC1 agonist, TRPML1 inh, EPAC2 antag)
COc1cc(/C=C2/C(=O)c3cccc([N+](=O)[O-])c3C2=O)c(Br)cc1O	EPAC1 antagonist 40µM
CN(C)c1ccc(/C=C/c2nc3ccccc3s2)c(Cl)c1	none (no result: EPAC2 ag, EPAC1 antagonist, EPAC1 agonist, TRPML1 inh, EPAC2 antag)
N#CC(Sc1ccccn1)c1ccc(Cl)cc1Cl (configuration not stated)	EPAC2 antag 25µM

Screening data (PubChem BioAssay)
